This is part of a sample that, as a whole, favours compounds with a hit. Of some 79,000 tested, about 15% had one in any assay. A number with no mark means an inactive call. Rule as the data show it: active = growth inhibition above about 70%; inactive = the rest.

The test can be described thus: NCI Yeast Anticancer Drug Screen. Data for the sgs1 mgt1 strain (AID 161).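 Also: 0% = growth of cultures given vehicle only.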 The following applies: S. cerevisiae sgs1 mgt1 strain, at 50.0 µM, stronger effect = higher value. The procedure:
Growth inhibition of yeast strains with defined genetic alterations is measured as a screen for potential anti-cancer activity. Selected strains with alterations in DNA damage repair or cell cycle control were exposed to compounds and growth inhibition was measured relative to vehicle treated controls. The strain used in this assay is sgs1 mgt1
Turning to `C/C(CC(=O)Nc1cccc(Cl)c1C)=N\NC(=O)c1ccncc1`, the growth inhibition was -6.2%.

On to `N#CSCc1ccc(CSC#N)c(Br)c1`, for which the growth inhibition is 7.85%.

For `O=C(N=C1[Se]C(=Nc2ccccc2)C(=Nc2ccccc2)N1c1ccc(Cl)cc1)c1ccccc1`, the growth inhibition is -27.1%.

As for `COc1ccc(OC)c(C(C)=O)c1`, the growth inhibition was -94%.

In the case of `NCCNc1ncnc2ccccc12`, the growth inhibition is -1.75%.

In the case of `O=C(O)c1ccccc1Nc1nc2ccccc2o1`, the growth inhibition was -7.05%.

For the compound `CCCn1c(SCC)c2ccccc2c1-c1nc(F)nc(F)n1`, the growth inhibition was -6.75%.

As for `CC12CCC(O)CC1=CCC1C2CCC2(C)C1CCC21SCCS1` (stereo not given), the growth inhibition was 20.2%.

Turning to `ClC(Cl)(Cl)c1ccc(C2OCCO2)cc1`, the growth inhibition was -7.85%.

For `COc1cccc2c1C(=O)c1c(O)c3c(c(O)c1C2=O)C[C@@](O)(C(C)=O)CC3S(=O)(=O)O` (stereo not given in full), the growth inhibition is -24.4%.

In the case of `Cc1cccc(NCN2C(=O)c3ccccc3C2=O)c1`, the growth inhibition is 3.8%.

For `CC1CCC(OC(=O)CC#N)CC1` (stereo not given), the growth inhibition was -2.3%.

Regarding `Cc1cc(N(CCO)CCO)c2ccc3cc4ccccc4cc3c2n1`, the growth inhibition was 9.35%.

For the compound `Cc1cc(C)c(-c2cc(C(O)C3OC4OC(C)(C)OC4C3O)on2)c(C)c1` (stereo not given), the growth inhibition was -1.3%.

On to `COC(=O)c1cc2ccccc2[nH]1`, for which the growth inhibition was -7.6%.

For `c1ccc(-c2ccc(-c3c(-c4ccccc4)ccc(-c4ccccc4)c3-c3ccccc3)cc2)cc1`, the growth inhibition is -10.1%.

Regarding `CCOC(=O)C(NC(=O)c1ccccc1)(N1CCOCC1)C(F)(F)F` (stereo not given), the growth inhibition is 8.05%.

For the compound `CCOC(=O)C1CCC(=O)N1Cc1c[nH]c2ccccc12` (stereo not given), the growth inhibition is -5.1%.

Take `COc1ccc(-c2c3ccccc3c(-c3ccc(OCCCCCBr)cc3)c3ccccc23)cc1`: the growth inhibition was -10.6%.

Regarding `O=C(O)CC(c1ccccc1Cl)C(CC(=O)O)c1ccccc1Cl` (stereo not given), the growth inhibition is -2.55%.

With `CCCCC1(N=[N+]=[N-])C(=O)c2cccc3c2N(CCC3)C1=O` (stereo not given), the growth inhibition is 29.9%.

For `COC(=O)C1(CC(=O)C(c2ccccc2)c2ccccc2)NC(=S)NC(=O)C1C#N` (stereo not given), the growth inhibition was -12.8%.

On to `COc1cc2c(c(Cl)c1OC)CCN(C)CC2c1ccccc1` (stereo not given), for which the growth inhibition was -13.9%.

Consider `Nc1nc(N)c(CCCCc2ccc([N+](=O)[O-])cc2)c(N)n1`, for which the growth inhibition was 24.1%.

Regarding `CCCOC(=O)Nc1cccc2ccccc12`, the growth inhibition was 12.5%.

Turning to `CC(C)CCCC(C)C1CCC2C3CCC4=CCCCC4(C)C3CCC12C` (stereo not given), the growth inhibition is 27.8%.

Regarding `c1ccc2c(c1)ncc1cccn12`, the growth inhibition is 0.65%.

For `O=C(O)C1CCN(C(=O)Cc2ccccc2)CC1`, the growth inhibition was -2.15%.

As for `Cc1nc2ccccc2c(=O)o1`, the growth inhibition was 9.85%.

Regarding `COc1ccc(/C=C2/SC(=S)NC2=O)cc1S(=O)(=O)O`, the growth inhibition is 8.65%.

In the case of `O=C(Cc1ccccc1)N(c1ccccc1)c1ccccc1`, the growth inhibition was 13%.

As to `COc1cc(CC2C(=O)NC(=O)NC2=O)ccc1OCc1ccccc1`, the growth inhibition was -5.1%.

As for `CN(C)CCCN=c1c2ccccc2n(C)c2[nH]c(=O)n(C)c(=O)c12`, the growth inhibition was -16.2%.

As for `Cn1c(=O)c2[nH]c(/N=N/N3CCN(CCO)CC3)nc2n(C)c1=O`, the growth inhibition was 6.95%.

For the compound `CCCNC(=S)NNC(N)=O`, the growth inhibition is -9.05%.

As for `CCCCCCCCCCCCP(=O)(O)O`, the growth inhibition was -19.9%.

Take `COC(=O)CC1NC(=O)[C@]1(C)[C@H](C)O` (stereo not given in full): the growth inhibition was -33%.

With `O=c1ccc2ccc(OP(=O)(O)O)cc2o1`, the growth inhibition is 11.4%.

On to `C/C(=N\NC(N)=O)C1CCCc2ccccc21` (stereo not given), for which the growth inhibition is -9.8%.

With `COC(C)(C)C(Br)C(=O)OCC(=O)c1ccc(Br)cc1` (stereo not given), the growth inhibition was 11%.

(Values after PubChem BioAssay (NCI).)
